Screens as filed in PubChem.
Compounds with a hit are over-represented: about 1.1% of the library has one in this group of screens.
12-LOX inh = Primary qHTS assay for inhibitors of human arachidonate 12S-lipoxygenase (ALOX12): Round 2; Polyunsaturated fatty acid lipoxygenase ALOX12 (Homo sapiens), P18054; purified 12hLO, xylenol orange hydroperoxide absorbance; Potency, µM (titrated, usually from 108 µM), hits mostly inhibitors; 1.1% of 580,000 active; AID 1671190, 2021
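Hydroperoxide product was detected by ferrous iron/xylenol orange as the 573 to 405 nm absorbance ratio. Arachidonic acid at 40 uM (final) was turned over for 30 min at room temperature by 150 nM human 12hLO, pH 7.0 Hepes buffer, after 15 min compound preincubation.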
TSG101-PTAP inh = qHTS Assay for Iinhibitors of HIV-1 Budding by Blocking the Interaction of PTAP/TSG101; Potency, µM (highest dose often 115 µM), hits mostly inhibitors; Tumor susceptibility gene 101 protein (Homo sapiens), Q99816; 340,000 tested, under 10 active; Fluorescence polarization, FITC-PTAP peptide / Tsg101 binding; AID 493005, 2010; active = well fitted inhibition curve with a large enough effect in the main read-out, with a control signal flat, not every such curve was filed as active; inconclusive = small, poorly fitted or top-dose-only effect, or effect the other way, or a change in a side signal; inactive = no such curve, though single readings can be large or run the other way
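Compounds were pin-transferred onto Tsg101 binding domain (10 uM final) in HEPES pH 7.5 buffer, then FITC-PTAP peptide was added at 50 nM final. After 20 min at RT, polarization reported peptide displacement across a qHTS concentration series.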
Eya2 inh = qHTS Assay for Inhibitors of the Phosphatase Activity of Eya2; 0.006% of 330,000 active; Potency, µM (doses to about 76.9 µM), actives largely listed as inhibitors; Protein phosphatase EYA2 (Homo sapiens), O00167; recombinant Eya2, OMFP fluorescence dephosphorylation (OMFP is methylfluorescein phosphate)
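Eya2 protein (added as 0.2 uM solution) was preincubated with compound for 10 min at ambient temperature in 50 mM HEPES pH 7.5, 50 mM NaCl, 5 uM MgCl2, 0.05% BSA, 1 mM DTT. OMFP (added at 50 uM) then reacted 10 min; fluorescence read at 485/525 nm.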
USP2a inh = qHTS Assay for Inhibitors of Ubiquitin-specific Protease USP2a Using CHOP2 as the Reporter; Ubiquitin carboxyl-terminal hydrolase 2 (Homo sapiens), O75604; USP2 core, Ub-CHOP2 coupled fluorogenic reporter, 485/531; Potency, µM (doses to about 38.3 µM), most hits filed as inhibitors; 0.01% of 330,000 active
Target sequence (O75604 whole entry, looked up): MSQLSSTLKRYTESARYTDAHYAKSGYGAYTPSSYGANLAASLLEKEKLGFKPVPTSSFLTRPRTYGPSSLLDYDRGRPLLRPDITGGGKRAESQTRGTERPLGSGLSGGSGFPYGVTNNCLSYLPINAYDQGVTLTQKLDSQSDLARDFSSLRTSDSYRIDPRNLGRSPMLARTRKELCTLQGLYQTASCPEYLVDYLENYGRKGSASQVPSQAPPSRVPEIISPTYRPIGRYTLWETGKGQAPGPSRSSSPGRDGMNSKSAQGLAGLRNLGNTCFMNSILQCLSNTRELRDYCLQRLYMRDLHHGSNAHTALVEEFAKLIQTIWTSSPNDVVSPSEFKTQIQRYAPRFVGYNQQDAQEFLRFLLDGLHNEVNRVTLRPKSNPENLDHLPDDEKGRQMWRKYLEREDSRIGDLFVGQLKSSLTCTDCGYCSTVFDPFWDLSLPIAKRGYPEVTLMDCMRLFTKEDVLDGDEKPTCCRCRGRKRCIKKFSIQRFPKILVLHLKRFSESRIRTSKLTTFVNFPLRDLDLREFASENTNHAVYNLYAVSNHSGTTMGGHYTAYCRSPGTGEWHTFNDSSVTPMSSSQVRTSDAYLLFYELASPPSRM
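Cell-free coupled assay: 10nM USP2 core preincubated 30min RT with compound in Tris-HCl pH 8.0/CaCl2/CHAPS buffer, then 25nM Ub-CHOP2 and 25nM reporter substrate; fluorescence (Ex 485/Em 531) read after 60min RT, normalized to NEM inhibition, concentration-response curves fitted.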
Numbers stand for hits; – = inactive; ? = inconclusive; · = no result given; ! = not confirmed by another sample; [ ] = remark or other dose. Unless noted, calls follow the shape of the dose curve; as a rule, active = well fitted curve in the direction sought with a large enough effect; inconclusive = small, poorly fitted or top-dose-only effect, or another doubt; inactive = no such curve, though single readings can be large; an effect the other way counts as inactive or inconclusive.

SMILES	12-LOX inh	TSG101-PTAP inh	Eya2 inh	USP2a inh
O=C(O)c1cc(-c2ccco2)nc2ccc(Br)cc12	15.8µM!	–	–	–
CCCC(=O)N1Cc2ccccc2CC2(CCCCN2Cc2ccncc2)C1 (stereo unspecified)	–	·	·	·
CC(=O)OC(CC(=O)O)C[N+](C)(C)C (stereo unspecified)	–	–	–	–
CC(=O)N1CCC2(CC1)CC(=O)c1ccc(OCC(=O)NCCC(C)C)cc1O2	–	·	·	·
CC(=O)N1Cc2ccccc2CC2(CCCN(CC3CCNC3)C2)C1 (stereo unspecified)	8.91µM	·	·	·
O=C(/C=C/c1ccco1)OCC(=O)C12CC3CC(CC(C3)C1)C2	39.8µM	·	·	·
Cc1ccc(C)c(CN2C(=O)NC3(CCN(C(=O)Cc4cccc(F)c4)CC3)C2=O)c1	–	·	·	·
O=S(Cc1ccccc1)Cc1c(F)cccc1Cl (stereo unspecified)	–	·	·	·
CCOc1ccc(-c2cc3ccccc3[nH]2)cc1	12.6µM	·	·	·
CC1=C[C@@H](CNC(=O)c2ccnc(Cl)c2)[C@H](C(C)C)C[C@H]1Cc1nc2ccc(C)cc2[nH]1	–	·	·	·
CNC(=O)c1cc2cc(-c3c(C)noc3C)nc(-c3ccc(F)cc3OC)c2o1	–	·	·	·
CC/C=C\CC/C=C/CO	–	·	·	·
Cc1ccc(Cn2c(C3CCN(C(=O)c4cccc(C)c4)CC3)n[nH]c2=O)cc1	–	·	·	·
CCCOc1ccc(C(=O)NNC(=S)NC(C)=O)cc1	–	–	–	–
Cn1c(-c2cccc(Br)c2)cnc1NCc1cccc(F)c1	11.2µM	·	·	·
COc1ccc(C(=O)Nc2ccnn2Cc2cccs2)cc1S(=O)(=O)N1CCCCCC1	–	·	·	·
CC(OC(=O)c1cc(-c2ccco2)nc2ccccc12)C(=O)NC(=O)NC1CCCCC1 (stereo unspecified)	7.94µM	·	·	·
COc1cc(Cl)ccc1-c1cccc(COc2cnc3c(ccn3CC(=O)O)c2)c1	63.1µM	·	·	·
Cc1cc(NS(=O)(=O)c2ccc(NC(=S)NC(=O)c3ccc(C(C)(C)C)cc3)cc2)no1	7.08µM	–	–	–
O=C(Nc1ccc(N2CCCC2)cc1)c1cccc(-c2cc3ccccc3oc2=O)c1	11µM	–	–	?
O=C(Cc1ccccc1Cl)N1CCC2(CC1)NC(=O)N(c1ccc(F)cc1)N2	2.24µM	·	·	·
CCOC(=O)C1=C(CNc2ccc(C)c(Cl)c2)NC(=O)NC1c1ccc(Cl)cc1 (stereo unspecified)	8.91µM	·	·	·
CCC(=O)Oc1ccc2c(c1)O/C(=C\c1ccco1)C2=O	25.1µM	?	–	?
Cc1cccc(OCC(=O)N/N=C/C=C/c2ccco2)c1	?	–	–	?
COc1cccc(C(=O)Nc2cccc(NC(=O)c3ccccc3Cl)c2)c1	–	–	–	–
SMILES	12-LOX inh	TSG101-PTAP inh	Eya2 inh	USP2a inh
COCCN(C)C(=O)C(C)(C)Oc1nn(Cc2cccc(Cl)c2)c2ccccc12	–	·	·	·
O=C(NC(=S)Nc1ccc2c(c1)OCCO2)c1ccco1	–	–	?	–
CC(=NNC(=S)N1CCCC1)c1ccccn1	18µM	·	·	·
Cc1ccc(-c2cn(-c3ccccc3)c(=S)[nH]2)cc1C	35.5µM	–	–	–
Cc1ccc(Cn2c(=O)c3cccnc3n(Cc3ccc(C)cc3)c2=O)cc1	–	·	·	·
Cc1nnc(NC(=O)NCC(C)(C)N2CCN(C)CC2)s1	–	·	·	·
COc1ccc(OC)c(-c2cc3ccc(O)cc3oc2=O)c1	–	·	·	·
COC(=O)c1sc2ccccc2c1N	35µM	–	–	–
Cc1noc(C)c1CNCC1(COc2cnccn2)C[C@@H](O)[C@@H](O)C1 (stereo partly specified)	–	·	·	·
CC(C1CC1)N(C)C(=O)COc1ccc(C#N)cc1 (stereo unspecified)	–	·	·	·
O=C1c2ccccc2NC(c2ccc(-c3cccc(F)c3)o2)N1O (stereo unspecified)	35.5µM	–	–	–
Cc1ccc(C(=O)Nc2cccc(CCC(=O)N(C)C)c2)cc1	–	·	·	·
COc1cc(/C=C/C2=Nc3ccccc3SC(C)(C)C2)ccc1O	15.8µM	·	·	·
NC(=O)c1c(NC(=O)CCCn2cnc([N+](=O)[O-])n2)sc2c1CCCC2	40µM	–	–	–
CC(=O)Nc1ccc(S(=O)(=O)c2ccc(N)cc2)cc1	–	–	–	–
CCCOc1ccc(C(=O)NNC(=S)NC(=O)c2ccccc2)cc1	35.5µM	–	–	–
Cc1ccc(F)c(Nc2ncnc3c2oc2ccccc23)c1	4.5µM	·	·	·
O=C(O)C(c1c[nH]c2cc(Cl)ccc12)N1CCN(CCOc2ccc(Cl)cc2)CC1 (stereo unspecified)	35.5µM	·	·	·
Cc1noc(C)c1CNCC1(COc2cccnc2)C[C@@H](O)[C@@H](O)C1 (stereo partly specified)	12.6µM	·	·	·
COc1ccc(C(=O)/C(=C/c2ccco2)c2nc3ccccc3o2)cc1	14.1µM	·	·	·
COc1ccc(C2c3cc4c(cc3OC(N3CCOCC3)C2C)OCO4)c(OC)c1 (stereo unspecified)	–	–	·	·
Oc1ccc(-c2n[nH]c(=S)n2Cc2ccco2)cc1	?	–	–	–
C=CC(=O)NCC1OCCc2ccccc21 (stereo unspecified)	?	–	–	–
CCCCNC1c2ccccc2C(=O)N1Cc1ccccc1 (stereo unspecified)	39.8µM	–	–	–
COc1ccc2nc3n(c2c1)[C@@H](CNCC(C)(C)C)COC3	–	·	·	·
SMILES	12-LOX inh	TSG101-PTAP inh	Eya2 inh	USP2a inh
Cc1nc(-c2ccc(O)c(O)c2)cs1	7.1µM	–	–	–
CCCn1nc(S(=O)(=O)N2CCCC2)c(C(=O)OCC)c1C	11µM	·	·	·
Cc1ccc(C)c(NC(=S)NCCc2c[nH]c3ccccc23)c1	?	–	–	–
COc1ccccc1CCC(=O)N1CCC2(CC1)NC(=O)N(c1ccc(F)cc1)N2	3.16µM	·	·	·
Cc1nc2[nH]c(=O)[nH]c(=O)c2[nH]1	–	·	·	·
CN(C)CCNC(=O)C1CCN(Cc2cc3ccccc3n2Cc2ccccc2)CC1	–	·	·	·
O=C(O)C(c1c[nH]c2cc(Br)ccc12)N1CCCN(c2ccc(C(F)(F)F)cn2)CC1 (stereo unspecified)	25.1µM	·	·	·
CC1(CCc2ccccc2)NC(=S)N(c2ccccc2)N1 (stereo unspecified)	1µM	–	–	–
CC1=CC2=NC(=O)/C(=C/c3coc4ccc(Cl)cc4c3=O)C(=N)N2O1	–	?	?	?
O=C1NN(c2ccc(F)cc2)C(=O)/C1=C\C=C\c1ccco1	44.7µM	–	–	–
CCOc1cccc(C(=O)NC(=S)Nc2cccnc2)c1	–	–	–	–
